Data reported in the supplement of paper PMC9023506.
Where a name gives a salt, the structure may show the parent alone.

Test system: Danio rerio larvae (5 dpf)
Assay: optomotor response to red moving lines, difference vs DMSO (percentage points (treated minus DMSO)); higher = more of the behaviour than the DMSO vehicle control
Details: 10 µM; exposure time: 3 h pre-incubation + 3 h imaging
Experimental: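 5-dpf wild-type zebrafish larvae were imaged in 96-well plates. They were treated with 190 Tocris FDA-approved drugs at 10 µM (1 µl/ml DMSO) for 3 h before and 3 h during imaging at 28.5 °C, 48 larvae per drug. Automated image analysis gave % time moving and optomotor responses. Values are drug group mean minus DMSO vehicle mean (n=844), in percentage points, for 10 behaviours.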

In order of rising “optomotor response to red moving lines” value:
1. CC(C)C(=O)Nc1ccc([N+](=O)[O-])c(C(F)(F)F)c1 [Flutamide]  -10.8
2. O=C(NCC1CCCCN1)c1cc(OCC(F)(F)F)ccc1OCC(F)(F)F (stereo not given) [Flecainide acetate]  -9.35
3. CC(c1cc2ccccc2s1)N(O)C(N)=O (stereo not given) [Zileuton]  -7.52
4. NS(=O)(=O)c1cc2c(cc1Cl)NC(C1CC3C=CC1C3)NS2(=O)=O (stereo not given) [Cyclothiazide]  -6.66
5. CNS(=O)(=O)Cc1ccc2[nH]cc(CCN(C)C)c2c1 [Sumatriptan succinate]  -6.18
6. CCCCc1nc(Cl)c(CO)n1Cc1ccc(-c2ccccc2-c2nnn[nH]2)cc1 [Losartan potassium]  -6.11
7. CN1CC2c3ccccc3Oc3ccc(Cl)cc3C2C1 (stereo not given) [Asenapine maleate]  -5.48
8. Cc1ccc(-c2cc(C(F)(F)F)nn2-c2ccc(S(N)(=O)=O)cc2)cc1 [Celecoxib]  -3.89
9. C[C@]12CC[C@@H]3c4ccc(O)cc4C[C@@H](CCCCCCCCC[S+]([O-])CCCC(F)(F)C(F)(F)F)[C@H]3[C@@H]1CC[C@@H]2O (stereo not given in full)  -3.73
10. COc1cc(N)c(Cl)cc1C(=O)NC1CCN(CCCOc2ccc(F)cc2)CC1OC (stereo not given) [Cisapride]  -3.64
11. CCOc1nc2cccc(C(=O)O)c2n1Cc1ccc(-c2ccccc2-c2noc(=O)[nH]2)cc1 [Azilsartan]  -3.43
12. CC1CNc2c(cccc2S(=O)(=O)N[C@@H](CCCNC(=N)N)C(=O)N2CC[C@@H](C)C[C@@H]2C(=O)O)C1 (stereo not given in full) [Argatroban]  -3.42
13. COc1c(C)c2c(c(O)c1C/C=C(\C)CCC(=O)O)C(=O)OC2 [Mycophenolic acid]  -3.36
14. Cc1ccc(NC(=O)c2ccc(CN3CCN(C)CC3)cc2)cc1Nc1nccc(-c2cccnc2)n1 [Imatinib mesylate]  -3.1
15. CC(=O)Nc1ccc(O)cc1 [Acetaminophen]  -2.99
16. CC(C)n1c(/C=C/C(O)CC(O)CC(=O)O)c(-c2ccc(F)cc2)c2ccccc21 (stereo not given) [Fluvastatin sodium]  -2.5
17. Nc1nc(NC2CC2)c2ncn([C@H]3C=C[C@@H](CO)C3)c2n1 [Abacavir hemisulfate]  -1.56
18. Cc1nc(-c2ccc(OCC(C)C)c(C#N)c2)sc1C(=O)O [Febuxostat]  -1.5
19. N#C[C@@H]1C[C@@H]2C[C@@H]2N1C(=O)[C@@H](N)C12CC3CC(CC(O)(C3)C1)C2 [Saxagliptin hydrochloride]  -1.45
20. CCOC(=O)C1=C(COCCN)NC(C)=C(C(=O)OC)C1c1ccccc1Cl (stereo not given) [Amlodipine besylate]  -1.08
21. COc1cc2ncnc(Nc3ccc(F)c(Cl)c3)c2cc1OCCCN1CCOCC1 [Iressa]  1.01
22. Cn1nnc2c(C(N)=O)ncn2c1=O [Temozolomide]  2.24
23. CN(C)CCc1c[nH]c2ccc(C[C@H]3COC(=O)N3)cc12 [Zolmitriptan]  2.8
24. O=C(c1ccc(OCCN2CCCCC2)cc1)c1c(-c2ccc(O)cc2)sc2cc(O)ccc12 [Raloxifene hydrochloride]  3.63
25. CC(=O)O[C@]1(C(C)=O)CC[C@H]2[C@@H]3C=C(C)C4=CC(=O)CC[C@]4(C)[C@H]3CC[C@@]21C [Megestrol Acetate]  3.71
26. CN1CCN(CCCN2c3ccccc3Sc3ccc(Cl)cc32)CC1 [Prochlorperazine dimaleate]  4.44
27. CCCCCOC(=O)Nc1nc(=O)n([C@@H]2O[C@H](C)[C@@H](O)[C@H]2O)cc1F [Capecitabine]  4.71
28. NS(=O)(=O)c1cc(C(=O)O)c(NCc2ccco2)cc1Cl [Furosemide]  4.84
29. CC(=O)O[C@H]1C(=O)[C@@]2(C)[C@H]([C@H](OC(=O)c3ccccc3)[C@]3(O)C[C@H](OC(=O)[C@H](O)[C@@H](NC(=O)c4ccccc4)c4ccccc4)C(C)=C1C3(C)C)[C@]1(OC(C)=O)CO[C@@H]1C[C@@H]2O [Taxol]  6.51
30. CCCCC(=O)N(Cc1ccc(-c2ccccc2-c2nnn[nH]2)cc1)[C@H](C(=O)O)C(C)C [Valsartan]  7.8
31. O=c1[nH]c(=O)n([C@H]2C[C@H](O)[C@@H](CO)O2)cc1C(F)(F)F [Trifluorothymidine]  9.66
32. OCCN1C[C@H](O)[C@@H](O)[C@H](O)[C@H]1CO [Miglitol]  9.81
33. COc1ccc(Cl)cc1C(=O)NCCc1ccc(S(=O)(=O)NC(=O)NC2CCCCC2)cc1 [Glibenclamide]  10.2
34. CC(=O)S[C@@H]1CC2=CC(=O)CC[C@]2(C)[C@H]2CC[C@@]3(C)[C@@H](CC[C@@]34CCC(=O)O4)[C@H]12 [Spironolactone]  11.7
35. N#Cc1ccc2[nH]cc(CCCCN3CCN(c4ccc5oc(C(N)=O)cc5c4)CC3)c2c1 [Vilazodone hydrochloride]  12.8
36. Cc1ccc(N(CC2=NCCN2)c2cccc(O)c2)cc1 [Phentolamine Mesylate]  14.5
37. O=c1n(CCCN2CCN(c3cccc(Cl)c3)CC2)nc2ccccn12 [Trazodone hydrochloride]  14.6
38. CN(C)CCc1c[nH]c2ccc(Cn3cncn3)cc12 [Rizatriptan benzoate]  14.6
39. CC(C)OC(=O)C(C)(C)Oc1ccc(C(=O)c2ccc(Cl)cc2)cc1 [Fenofibrate]  16.3
40. CN[C@H]1CC[C@@H](c2ccc(Cl)c(Cl)c2)c2ccccc21 [Sertraline hydrochloride]  21.6
